# Laboratory results taken from the supplement of paper PMC8728848.
# The sample as a whole holds a higher share of the strongest signals than the screen did.
# B1: GS7807H-bfa-490-18-490 (Bacteroides fragilis) (protein)
# chain: GNLEEMNIDPDNATQTHPKLLLTQICMNAFKRGTDGMYATKKVIQADGESADQYYKWTRGSFGYYDNLRNVQKMGEEAERVNAPVYTALTKFFRAYYFYELTLRFGDIPYSQALKGEKEEIYTPEYDAQEDVFAGILQELREADEILANDASVIDGDIIYNGNSTQWRKLINSFRLKVLMTLSNHTTVGNINIASEFKNIATNSPLMNSLADNGQLVYLDQQGNRYPQFNAQWSGYYMDDTFIQRMRERRDPRLFIFSAQTNKGKTEGKPIDDFSSYEGGDPAAPYSDAIIKVSEGTISPINDRFRTDPIVEPTMLMGYAELQQILAEAVVRGWISGNAQTYYEKGIRASFSFYETHAKDYAGYLNENAVAQYLKEPLVDFTQASGTEEQIERIIMQKYLVTFYQGNWDSFYEQLRTGYPDFRRPAGTEIPKRWMYPQGEYDNNGTNVETAITRQFGAGNDKINQATWWQKKS
# Legend:
# Assay in all cases: glycan array binding signal (z-score within array); higher = stronger binding
# Conditions in all cases: glycan notation: IUPAC condensed, linker removed
# [1] = biological target: Fuc(a1-2)Gal(b1-3)GalNAc(b1-4)[Neu5Ac(a2-3)]Gal(b1-4)Glc
# Summary of the method: (§1)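 The Consortium for Functional Glycomics database supplied 3228 glycan arrays, of which those lacking an available protein sequence were dropped. The binding signal, a within-array Z-score, was averaged across arrays of the same protein sequence and across linkers. Negative scores can be read as non-binding.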
# [2] = biological target: Fuc(a1-2)Gal(b1-3)GlcNAc6S
# Summary of the method: as §1
# [3] = biological target: Fuc(a1-2)Gal(b1-3)[Fuc(a1-4)]GlcNAc(b1-3)[Fuc(a1-3)[Gal(b1-4)]GlcNAc(b1-6)]Gal(b1-4)Glc
# Summary of the method: as §1
# Fuc(a1-2)Gal(b1-4)Glc6S = biological target: Fuc(a1-2)Gal(b1-4)Glc6S
# Summary of the method: as §1
# Fuc(a1-2)Gal(b1-4)GlcNAc = biological target: Fuc(a1-2)Gal(b1-4)GlcNAc
# Summary of the method: as §1
# [4] = biological target: Fuc(a1-2)Gal(b1-4)GlcNAc(b1-2)Man(a1-3)[Fuc(a1-2)Gal(b1-4)GlcNAc(b1-2)Man(a1-6)]Man(b1-4)GlcNAc(b1-4)[Fuc(a1-6)]GlcNAc
# Summary of the method: as §1
# [5] = biological target: Fuc(a1-2)Gal(b1-4)GlcNAc(b1-3)Gal(b1-4)GlcNAc
# Summary of the method: as §1
# [6] = biological target: Fuc(a1-2)Gal(b1-4)[Fuc(a1-3)]GlcNAc(b1-3)GalNAc
# Summary of the method: as §1
# [7] = biological target: Fuc(a1-2)[Gal(a1-3)]Gal(b1-4)[Fuc(a1-3)]Glc
# Summary of the method: as §1
# [8] = biological target: Fuc(a1-2)[GalNAc(a1-3)]Gal(b1-4)Glc
# Summary of the method: as §1
# [9] = biological target: Fuc(a1-2)[GalNAc(a1-3)]Gal(b1-4)GlcNAc(b1-2)Man(a1-3)[Fuc(a1-2)[GalNAc(a1-3)]Gal(b1-4)GlcNAc(b1-2)Man(a1-6)]Man(b1-4)GlcNAc(b1-4)[Fuc(a1-6)]GlcNAc
# Summary of the method: as §1
# [10] = biological target: Fuc(a1-2)[GalNAc(a1-3)]Gal(b1-4)GlcNAc(b1-6)GalNAc
# Summary of the method: as §1
# [11] = biological target: Fuc(a1-2)[GalNAc(a1-3)]Gal(b1-4)[Fuc(a1-3)]GlcNAc
# Summary of the method: as §1
# [12] = biological target: Fuc(a1-2)[GalNAc(a1-3)]Gal(b1-4)[Fuc(a1-3)]GlcNAc(b1-3)GalNAc
# Summary of the method: as §1
# [13] = biological target: Fuc(a1-3)[Gal(b1-4)]GlcNAc(b1-2)Man(a1-3)[Fuc(a1-3)[Gal(b1-4)]GlcNAc(b1-2)Man(a1-6)]Man(b1-4)GlcNAc(b1-4)[Fuc(a1-6)]GlcNAc
# Summary of the method: as §1
# [14] = biological target: Fuc(a1-3)[Gal(b1-4)]GlcNAc(b1-3)Gal(b1-4)[Fuc(a1-3)]GlcNAc(b1-3)Gal(b1-4)[Fuc(a1-3)]GlcNAc
# Summary of the method: as §1
# [15] = biological target: Fuc(a1-3)[Gal(b1-4)]GlcNAc6S
# Summary of the method: as §1
# [16] = biological target: Gal(a1-3)Gal(b1-4)[Fuc(a1-3)]GlcNAc(b1-2)Man(a1-3)[Gal(a1-3)Gal(b1-4)[Fuc(a1-3)]GlcNAc(b1-2)Man(a1-6)]Man(b1-4)GlcNAc(b1-4)GlcNAc
# Summary of the method: as §1
# [17] = biological target: Gal(a1-4)Gal(b1-4)GlcNAc(b1-2)Man(a1-3)[Gal(a1-4)Gal(b1-4)GlcNAc(b1-2)Man(a1-6)]Man(b1-4)GlcNAc(b1-4)GlcNAc
# Summary of the method: as §1
# [18] = biological target: Gal(b1-3)GlcNAc(b1-2)[Gal(b1-3)GlcNAc(b1-6)]Man(a1-6)[Gal(b1-3)GlcNAc(b1-2)Man(a1-3)]Man(b1-4)GlcNAc(b1-4)GlcNAc
# Summary of the method: as §1
# [19] = biological target: Gal(b1-3)GlcNAc(b1-3)Gal(b1-4)[Fuc(a1-3)]GlcNAc
# Summary of the method: as §1
# [20] = biological target: Gal(b1-3)GlcNAc(b1-6)Gal(b1-4)GlcNAc
# Summary of the method: as §1
# [21] = biological target: Gal(b1-4)GlcNAc(b1-2)Man(a1-3)[Gal(b1-4)GlcNAc(b1-2)Man(a1-6)][GlcNAc(b1-4)]Man(b1-4)GlcNAc(b1-4)[Fuc(a1-6)]GlcNAc
# Summary of the method: as §1
# [22] = biological target: Gal(b1-4)GlcNAc(b1-3)Gal(b1-4)GlcNAc(b1-2)[Gal(b1-4)GlcNAc(b1-3)Gal(b1-4)GlcNAc(b1-6)]Man(a1-6)[Gal(b1-4)GlcNAc(b1-3)Gal(b1-4)GlcNAc(b1-2)Man(a1-3)]Man(b1-4)GlcNAc(b1-4)GlcNAc
# Summary of the method: as §1
binder,measurement,setting,value
B1,glycan array binding signal (z-score),[1],-0.424
same,glycan array binding signal (z-score),[2],0.079
same,glycan array binding signal (z-score),[3],-0.223
same,glycan array binding signal (z-score),Fuc(a1-2)Gal(b1-4)Glc6S,-0.448
same,glycan array binding signal (z-score),Fuc(a1-2)Gal(b1-4)GlcNAc,-0.024
same,glycan array binding signal (z-score),[4],2.33
same,glycan array binding signal (z-score),[5],-0.786
same,glycan array binding signal (z-score),[6],0.672
same,glycan array binding signal (z-score),[7],-0.426
same,glycan array binding signal (z-score),[8],-0.704
same,glycan array binding signal (z-score),[9],0.217
same,glycan array binding signal (z-score),[10],-0.479
same,glycan array binding signal (z-score),[11],0.449
same,glycan array binding signal (z-score),[12],0.984
same,glycan array binding signal (z-score),[13],1.38
same,glycan array binding signal (z-score),[14],0.166
same,glycan array binding signal (z-score),[15],-0.707
same,glycan array binding signal (z-score),[16],1.36
same,glycan array binding signal (z-score),[17],6.27
same,glycan array binding signal (z-score),[18],2.29
same,glycan array binding signal (z-score),[19],0.374
same,glycan array binding signal (z-score),[20],9.32
same,glycan array binding signal (z-score),[21],-0.8
same,glycan array binding signal (z-score),[22],11.2
